# Measurements reported in PubChem BioAssay (Tox21).
# Records with an inconclusive call do not appear. The source holds several records for some structures; these can differ, active in one and inactive in another. Active and inactive are the calls of the source. The call rests on the fitted dose curve; in most records, active means well fitted inhibition curve with a large enough effect in the repeat runs; inconclusive means weak or mixed curves; inactive means no such curve, though single readings can be large or run the other way.
# Molecular target: Cytochrome P450 2D6 (Homo sapiens) (UniProt P10635)
# Sequence (P10635 whole entry, looked up): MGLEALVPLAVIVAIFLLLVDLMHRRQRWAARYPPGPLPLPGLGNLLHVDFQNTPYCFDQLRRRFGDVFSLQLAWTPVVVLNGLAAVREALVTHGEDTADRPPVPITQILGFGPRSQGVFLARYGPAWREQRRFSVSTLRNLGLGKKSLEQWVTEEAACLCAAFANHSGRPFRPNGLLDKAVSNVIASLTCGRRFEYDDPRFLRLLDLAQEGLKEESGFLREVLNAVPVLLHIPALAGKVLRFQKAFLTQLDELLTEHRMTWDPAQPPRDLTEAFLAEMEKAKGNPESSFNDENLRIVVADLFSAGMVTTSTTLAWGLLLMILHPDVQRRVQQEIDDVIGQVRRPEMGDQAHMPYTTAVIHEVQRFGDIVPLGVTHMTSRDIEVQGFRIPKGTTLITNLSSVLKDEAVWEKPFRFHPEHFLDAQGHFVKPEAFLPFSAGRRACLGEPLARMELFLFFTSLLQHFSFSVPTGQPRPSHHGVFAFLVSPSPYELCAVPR
# Assay: Cytochrome P450 Family 2 Subfamily D Member 6 (CYP2D6) small molecule antagonists: luciferase reporter qHTS assay (AID 1671196); further: nearly all actives have a fitted effect of over 50% in size
# Settings: P450-Glo CYP2D6 enzyme assay, luciferin luminescence, 1 h; series mostly up to 115 µM
# How it was run: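 Inhibition of CYP2D6 was gauged by loss of luminescence, since light produced tracks the luciferin generated from a proluciferin substrate. A 10 min room-temperature preincubation preceded 1 h NADPH-supported turnover.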
# Potency means the concentration at half of the fitted maximal effect.
row,Compound,Potency
1,Cc1ccc(OP(=O)(Oc2ccccc2)Oc2ccccc2)cc1,inactive
2,FC(F)(F)c1cccc(C2=CCN(CCc3ccc4ccccc4c3)CC2)c1,0.195 µM (active)
3,CCOP(=S)(OCC)SCCS(=O)(=O)CC,2.24 µM (active)
4,COc1cccc(C(=O)CCN[C@@H](C)[C@H](O)c2ccccc2)c1,1.38 µM (active)
5,[Hg+2].[I-].[I-],2 µM (active)
6,COc1cc(N)c(Cl)cc1C(=O)NC1CN2CCC1CC2 (configuration not stated),13.8 µM (active)

# Molecular target: Cytochrome P450 2C19 (Homo sapiens) (UniProt P33261)
# Sequence (P33261 whole entry, looked up): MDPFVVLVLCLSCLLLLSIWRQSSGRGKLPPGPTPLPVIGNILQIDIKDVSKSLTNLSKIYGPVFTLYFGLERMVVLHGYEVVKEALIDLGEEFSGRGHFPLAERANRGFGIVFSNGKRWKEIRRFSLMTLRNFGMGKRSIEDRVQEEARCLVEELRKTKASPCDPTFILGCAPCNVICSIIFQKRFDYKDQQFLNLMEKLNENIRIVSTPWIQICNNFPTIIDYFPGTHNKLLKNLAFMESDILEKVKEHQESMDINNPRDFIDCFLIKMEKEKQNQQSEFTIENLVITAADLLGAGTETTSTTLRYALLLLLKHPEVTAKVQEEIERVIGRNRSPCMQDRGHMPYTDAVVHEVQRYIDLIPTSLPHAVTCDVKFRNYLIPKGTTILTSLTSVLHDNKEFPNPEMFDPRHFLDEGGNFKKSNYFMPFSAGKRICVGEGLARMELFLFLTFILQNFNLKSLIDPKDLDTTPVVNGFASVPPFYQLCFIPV
# Assay: Cytochrome P450 Family 2 Subfamily C Member 19 (CYP2C19) small molecule antagonists: luciferase reporter qHTS assay (AID 1671197); further: nearly all actives have a fitted effect of over 65% in size
# Settings: P450-Glo CYP2C19 enzyme, luciferin luminescence, 1 h; series mostly up to 115 µM
# How it was run: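 Inhibition of CYP2C19 was scored from loss of luminescence in a P450-Glo proluciferin substrate assay, NADPH-started and run 1 h at 37C, with ketoconazole as positive control.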
row,Compound,Potency
1,Cc1ccc(OP(=O)(Oc2ccccc2)Oc2ccccc2)cc1,3.22 µM (active)
2,N#CCCC(Br)(C#N)CBr (configuration not stated),11.2 µM (active)
3,CCOP(=S)(OCC)SCCS(=O)(=O)CC,0.1 µM (active)
4,CCCCCCCCCCCCCCCC[N+](C)(C)C,79.6 µM (active) and inactive
5,COc1cccc(C(=O)CCN[C@@H](C)[C@H](O)c2ccccc2)c1,21.9 µM (active)
6,[Hg+2].[I-].[I-],1.42 µM (active)
